Rows were chosen to be rich in hits. Some 11% of all compounds tested hit in one or more screens of this group.
G9a block: qHTS Assay for Inhibitors of Histone Lysine Methyltransferase G9a. G9a H3K9 monomethylation, AlphaScreen, 2 h. Potency, µM (series often up to 102 µM), inactives show at the top dose activity, negative = inhibition, actives largely listed as inhibitors. actives 8.8% (n = 350,000); further: on the % scale 0 is the no-effect control and ±100 the full control effect; nearly all actives have a fitted effect of over 75% in size
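Chemiluminescent proximity detection of H3K9 monomethylation, read after 10 min bead incubation in the dark. Reaction: 20 nM G9a, 500 nM biotin-H3K9 peptide, 20 uM SAM cofactor, 2 h, room temperature, following 15 min enzyme-compound preincubation.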
JMJD2A Tudor inh: qHTS Assay for Inhibitors of JMJD2A-Tudor Domain. Lysine-specific demethylase 4A (Homo sapiens), O75164. AlphaScreen JMJD2A-Tudor / H3K4me3 peptide binding. Potency, µM (titrated, usually from 114 µM), without a hit: top-dose activity change, negative = inhibition, hits mostly inhibitors. actives 4.4% (n = 390,000); further: on the % scale 0 is the no-effect control and ±100 the full control effect; nearly all actives have a fitted effect of over 50% in size
PLK1 PBD inh: qHTS for Inhibitors of PLK1-PDB (polo-like kinase 1 - polo-box domain): Primary Screen; Plk1 PBD binding of FITC phosphopeptide, fluorescence polarization; actives 2.8% (n = 360,000); AID 720504, 2013; Serine/threonine-protein kinase PLK1 (Homo sapiens), P53350; Potency, µM, for inactives: max response, negative = inhibition, usual class: inhibitors; further: series mostly up to about 57 µM; on the % scale 0 is the no-effect control and ±100 the full control effect; nearly all actives have a fitted effect of over 65% in size
Target sequence (P53350 whole entry, looked up, the tested form may be a part): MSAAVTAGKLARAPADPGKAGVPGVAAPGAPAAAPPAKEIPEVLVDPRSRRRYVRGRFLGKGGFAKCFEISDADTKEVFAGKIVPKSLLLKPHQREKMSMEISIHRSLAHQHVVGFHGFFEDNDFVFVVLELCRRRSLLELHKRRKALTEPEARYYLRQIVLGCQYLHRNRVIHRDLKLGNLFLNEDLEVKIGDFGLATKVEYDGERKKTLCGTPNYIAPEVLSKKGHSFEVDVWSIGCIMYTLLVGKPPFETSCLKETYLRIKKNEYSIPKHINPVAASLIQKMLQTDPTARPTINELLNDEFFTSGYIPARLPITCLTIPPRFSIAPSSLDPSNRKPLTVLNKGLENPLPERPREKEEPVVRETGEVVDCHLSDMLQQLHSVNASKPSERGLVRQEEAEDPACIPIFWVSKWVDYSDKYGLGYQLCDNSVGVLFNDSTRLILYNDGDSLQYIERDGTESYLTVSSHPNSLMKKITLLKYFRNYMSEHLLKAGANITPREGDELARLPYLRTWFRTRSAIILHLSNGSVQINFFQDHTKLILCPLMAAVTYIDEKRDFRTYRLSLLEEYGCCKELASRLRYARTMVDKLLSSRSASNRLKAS
VDR inh: Inhibitors of the vitamin D receptor (VDR): qHTS | VDR-SRC2-3 peptide fluorescence polarization, 2 h | Potency, µM, for inactives: max response, negative = inhibition, most hits filed as inhibitors | actives 0.93% (n = 400,000) | AID 504847, 2011; further: on the % scale 0 is the no-effect control and ±100 the full control effect
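Compounds are added to VDR with labelled SRC2-3 coactivator peptide and held 2 h at room temperature. Inhibition of the VDR–peptide interaction is then read as a change in fluorescence polarization.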
HP1b binding inh: HTS for Inhibitors of HP1-beta Chromodomain Interactions with Methylated Histone Tails; Chromobox protein homolog 1 (Homo sapiens), P83916; AlphaScreen HP1-beta / biotin-H3K9me3 peptide binding; Potency, µM (doses to about 114 µM), for inactives: at the top dose activity change, negative = inhibition, most hits filed as inhibitors; actives 0.56% (n = 390,000); AID 540317, 2011; further: nearly all actives have a fitted effect of over 70% in size
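Compound inhibition of the preformed complex between 50 nM HP1-beta and 50 nM biotinylated H3K9me3 peptide was read by AlphaScreen. Buffer was PBS pH 7.4 with 0.01% Tween-20. Incubations ran 30 min at room temperature, with 10 ug/mL donor/acceptor beads.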
BAZ2B inh: qHTS Assay for Inhibitors of BAZ2B; Bromodomain adjacent to zinc finger domain protein 2B (Homo sapiens), Q9UIF8; AlphaScreen BAZ2B-H3K14Ac peptide displacement; Potency, µM (top dose mostly 114 µM), for the others: at the top dose activity change, negative = inhibition, actives largely listed as inhibitors; actives 4.4% (n = 360,000); further: on the % scale 0 is the no-effect control and ±100 the full control effect; nearly all actives have a fitted effect of over 60% in size
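AlphaScreen luminescence quantifies BAZ2B engagement of H3K14Ac peptide; the protein and biotinylated peptide are both at 50 nM final, buffer PBS pH 7.4 with 0.01% Tween-20, all steps at room temperature.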
* marks the source's active call; other numbers are inactive results; ? = inconclusive; nt = not tested or not shown; [ ] = another dose, or the depositor's remark. The call rests on the fitted dose curve; in most records, active means well fitted curve in the direction sought with a large enough effect; inconclusive means small, poorly fitted or top-dose-only effect, or another doubt; inactive means no such curve, though single readings can be large; an effect the other way counts as inactive or inconclusive. Potency means the concentration at half of the fitted maximal effect.

SMILES	G9a block	JMJD2A Tudor inh	PLK1 PBD inh	VDR inh	HP1b binding inh	BAZ2B inh
N#Cc1ccc(C(=O)Nc2ccc3ccccc3c2)cc1	45µM*	-19%	-12%	?	-19%	-2%
Cc1ccc(/C(C#N)=C\c2ccc(N3CCOCC3)o2)cc1	2.5µM*	56µM*	12%	?	?	79µM*
Cc1cc(C)nc(Sc2ccc(/C=C(\C#N)C(N)=O)o2)n1	-1%[59 µM]	-7%	0%	-6%	14%	-2%
C#CCOCCOCCOCCNc1nc(N2CCN(C(=O)[C@H]([C@@H](C)CC)n3cc(CCC(=O)O)nn3)CC2)nc(N2CCN(C(=O)[C@H](CCCCN)n3cc(CC(C)O)nn3)CC2)n1 (stereo partly drawn)	nt	?	-21%	-29%	31%	nt
Fc1ccccc1C1c2[nH]c3ccccc3c2CCN1CCCn1cccn1 (stereo not drawn)	40µM*	?	-9%	13%	5%	-38%
COc1cc(/C=C2/C(=N)N3C=CSC3=NC2=O)ccc1OCCCOc1ccccc1C	-13%[0.501 µM]	5%	4%	12%	8%	4%
Cc1ccc(C)c(OCCCC(=O)Nc2ccc(N3CCOCC3)cc2)c1	40µM*	nt	nt	nt	nt	?
COc1ccc(OCC(=O)NC(=O)c2ccccc2)c([N+](=O)[O-])c1	-35%[12.7 µM]	5%	11%	-5%	49%	-13%
O=C1C(c2[nH]c3ccc(S(=O)(=O)O)cc3c2O)=Nc2ccc(S(=O)(=O)O)cc21	18µM*	nt	nt	?	nt	nt
COc1ccc(NC(=O)c2c3c(nc4ccccc24)CCC3)cc1S(=O)(=O)N1CCOCC1	?	?	?	1%	-30%	50µM*
CC1(c2nnnn2-c2ccc3c(c2)OCCO3)CCC(=O)N1Cc1ccc(F)cc1 (stereo not drawn)	nt	nt	-1%	nt	nt	nt
COc1ccccc1-c1cc(-c2ccc(C)cc2)nc(SCc2nnc(-c3ccccc3)o2)c1C#N	11µM*	-22%	21µM*	?	-26%	11%
COc1ccc(OC)c(Cc2nnc(CCC(=O)NCc3ccc(C)s3)o2)c1	25µM*	-9%	0%	11%	10%	?
CCOC(=O)CNC(=S)n1ncnc1N	8%	?	0%	-14%	56%	?
CCOC(=O)c1ccc(N2C(=O)C=CC2=O)cc1	?	22µM*	3.8µM*	50µM*	20µM*	?
Cc1ccc(-c2c(C#N)c(N)nc3c2CCCCC3)o1	79µM*	-14%	-7%	-7%	35%	3%
O=C(Cn1sc2ccccc2c1=O)Nc1ccc(Br)cc1	nt	nt	3µM*	nt	nt	nt
CCN(CC)CCCCCC(=O)Nc1ccccc1C(=O)Nc1ccccc1	0%	-10%	0%	4%	16%	?
C#CCOCCOCCOCCNc1nc(N2CCN(C(=O)[C@H]([C@@H](C)CC)n3cc([C@@H](N)CC(C)C)nn3)CC2)nc(N2CCN(C(=O)[C@H](CCCCN)n3cc([C@@H](N)CC(C)C)nn3)CC2)n1	-115%[59 µM]	56µM*	-5%	2%	6%	?
CCN(CC)c1ccc(C(=O)OCC(=O)Nc2ccc3[nH]c(=O)[nH]c3c2)cc1	14%[12.7 µM]	-15%	-2%	18%	15%	-24%
CCOC(=O)c1ccc(-c2ccc3ncnc(NCc4cccs4)c3c2)o1	nt	-16%	nt	nt	nt	nt
CN(C)CCNC(=O)COc1ccc(Cl)cc1Cl	50µM*	?	1%	-4%	17%	1%
Cc1ccccc1NCc1nnc2n1CCCCC2	15%	-19%	-11%	5%	17%	-7%
Cc1ccc(S(=O)(=O)N2CCN(C(=O)[C@H](Cc3ccccc3)NC(=O)c3ccco3)CC2)cc1	nt	-1%	4%	14%	23%	nt
CCOC(=O)C1=C[C@@H](c2ccccc2)N(S(=O)(=O)c2ccc(C)cc2)[C@H]1c1ccc(OC)cc1	nt	nt	-2%	nt	nt	nt
SMILES	G9a block	JMJD2A Tudor inh	PLK1 PBD inh	VDR inh	HP1b binding inh	BAZ2B inh
Nc1ccc(C=C2C=Cc3ccccc32)cc1	nt	35µM*	-3%	8%	?	nt
Cc1ccc(C(=O)Nc2nnc(-c3ccncc3)o2)cc1	2%	-14%	1%	20%	50%	56µM*
CC(C)CN(C(=O)COc1ccc(Br)cc1C=O)C1CCS(=O)(=O)C1 (stereo not drawn)	?	1%	-2%	-11%	24%	1%
CN(C)c1ccc(NC(=O)CN2CCN(CC(=O)Nc3ccc(F)cc3)CC2)cc1	25µM*	-5%[57.1 µM]	-5%	-1%	-13%	?
O=C(O)c1cc(S(=O)(=O)Nc2ccc3cn[nH]c3c2)ccc1Cl	nt	89µM*	-3%	-17%	?	nt
O=C(CSc1nnc2n1CCCN2)c1ccc([N+](=O)[O-])cc1	40µM*	?	?	-6%	-1%	-38%
CC1CC(C)CN(C(=O)C(C)N(C)CC(=O)Nc2ccc(Cl)cc2)C1 (stereo not drawn)	50µM*	7.9µM*	6%	-12%	?	45µM*
COc1cc2c(cc1OC)/C(=C/C(=O)c1ccccc1)NCC2	?	?	0%	-9%	-17%	?
O=C(Nc1ccc(Cc2ccc(NC(=O)C3CC3)c(O)c2)cc1O)C1CC1	7%[12.7 µM]	-18%[57.1 µM]	-2%	-4%	21%	4%
c1ccc(-c2nccc(-c3ccco3)n2)nc1	?	?	4%	-1%	32%	32µM*
OC[C@@H]1CN(Cc2ccc3c(c2)OCO3)C[C@H](n2cnc3c(NC4CC4)ncnc32)O1	nt	nt	-3%	nt	nt	nt
CCc1ccc2c(COC(=O)c3n[nH]c4ccccc34)cc(=O)oc2c1	35µM*	?	-7%	-7%	41%	-2%
Cc1ccn2c(Nc3ccc4c(c3)OCO4)c(-c3ccc(C)o3)nc2c1	16µM*	?	nt	?	18%	-35%
COc1ccc(-c2cc(C(F)(F)F)nc(SCC(=O)NCCc3ccc(OC)c(OC)c3)n2)cc1	-16%[59 µM]	-8%	nt	-21%	28%	-16%
COc1ccc(NC(=O)COC(=O)c2c(NC(C)=O)sc(C)c2C)cc1	nt	nt	-10%	nt	nt	nt
O=C1N=C(N2CCN(c3ccccc3)CC2)S/C1=C\c1ccco1	40µM*	?	-13%	-12%	-9%	50µM*
CSc1ccccc1C(=O)C1CCCN(C(=O)c2cncs2)C1 (stereo not drawn)	-19%	20µM*	13µM*	32µM*	17%	-17%

Source: PubChem
